Bioassay records: PubChem BioAssay, National Center for Advancing Translational Sciences (NCATS)
IDH1 R132H inh – human IDH1 R132H inhibition. O75874. IDH1-R132H enzyme, NADPH consumption, diaphorase/resazurin fluorescence. Potency, µM (titrated, usually from 76.6 µM), inactives show top-dose activity change, negative = inhibition, actives largely listed as inhibitors. actives 0.093% (n = 390,000). AID 602179; further: potency means the concentration at half of the fitted maximal effect; on the % scale 0 is the no-effect control and ±100 the full control effect; nearly all actives have a fitted effect of over 65% in size
Target sequence (O75874 whole entry R132H, stated change not applied): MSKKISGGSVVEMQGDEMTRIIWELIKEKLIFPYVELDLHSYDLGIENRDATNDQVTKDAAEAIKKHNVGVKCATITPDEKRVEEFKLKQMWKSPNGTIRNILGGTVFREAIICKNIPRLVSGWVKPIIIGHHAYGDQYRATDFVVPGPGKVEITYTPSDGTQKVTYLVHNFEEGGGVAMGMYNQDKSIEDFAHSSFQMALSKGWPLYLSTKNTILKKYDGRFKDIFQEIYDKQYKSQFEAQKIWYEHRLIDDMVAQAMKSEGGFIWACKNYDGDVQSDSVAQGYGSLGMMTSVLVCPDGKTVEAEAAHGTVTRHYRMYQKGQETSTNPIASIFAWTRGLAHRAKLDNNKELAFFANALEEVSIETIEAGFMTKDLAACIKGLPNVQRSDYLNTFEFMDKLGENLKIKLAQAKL
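IDH1-R132H (0.5 ug/mL) preincubated 30 min with compound, then NADPH (0.016 mM) and alpha-KG (2 mM) added; 80 min at RT, pH 7.5. Remaining NADPH coupled via diaphorase/resazurin to fluorescence (540/590 nm); concentration-response curves normalized to no-enzyme control.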
ATXN viability – cell viability loss in ATXN counter-screen; Potency, µM (doses to about 56.7 µM), hits mostly cytotoxic; S2 cells (HEK-293 line with an ATXN2-luciferase reporter) viability, CellTiter-Fluor protease fluorescence, 24 h; AID 651635; actives 0.49% (n = 400,000); further: potency means the concentration at half of the fitted maximal effect; nearly all actives have a fitted effect of over 40% in size
ATXN2 expr inh – ATXN2 expression inhibition | HEK-293 ATXN2-luciferase reporter, luminescence, 24 h | Potency, µM (series often up to 57 µM), without a hit: top-dose activity change, negative = inhibition, hits mostly inhibitors | actives 0.72% (n = 360,000); further: potency means the concentration at half of the fitted maximal effect; on the % scale 0 is the no-effect control and ±100 the full control effect; nearly all actives have a fitted effect of over 55% in size
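ATXN2-luciferase reporter cells (luciferase flanked by upstream and downstream ATXN2 gene portions) were treated 24 h at 37 °C with compounds at up to 57 uM. SteadyGlo luminescence gave expression; GF-AFC fluorescence gave viability.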
TGFb SMAD3 inh – blocks TGF-b signaling | HepG2 CAGA-GFP TGF-b/SMAD3 reporter, GFP fluorescence, 18 h; TGF-beta stimulated, 500 pg/mL final | Potency, µM (highest dose often 46.1 µM), without a hit: at the top dose activity, negative = inhibition, actives largely listed as inhibitors | actives 1.2% (n = 410,000) | AID 588855; further: potency means the concentration at half of the fitted maximal effect; on the % scale 0 is the no-effect control and ±100 the full control effect; nearly all actives have a fitted effect of over 65% in size
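Smad-responsive CAGA-GFP expression was quantified in HEPG2 cells exposed to compounds and 500 pg/mL final TGF-beta for 18 h at 37 degrees C; unstimulated wells defined full inhibition.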
LDHA block – inhibitors of human lactate dehydrogenase A; AID 1347041; activity change, % (values are at about 110 or 230 µM); actives 0.15% (n = 480,000); purified LDHA, NADH/diaphorase-resazurin fluorescence; stronger effect = lower value; in the data active means activity change below about -30%; inconclusive means mostly about -25% to -30%;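 further: plate controls were DMSO wells for no effect and wells without enzyme for full effect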
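LDH5 2 nM; NADH 0.06 mM, pyruvate 0.2 mM; 200 mM Tris pH 7.4, EDTA, Tween-20; 5 min RT. Detection: diaphorase 0.133 mg/mL + resazurin 37 µM, fluorescence ex540/em590 at 0 and 20 min; normalized to enzyme-free and DMSO wells.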
HepG2 tox-1 – HepG2 cytotoxicity, counter-screen for TGF-b inhibitors; HepG2 CAGA-GFP viability, ATP luminescence, 18 h; actives 0.76% (n = 410,000); Potency, µM (doses to about 46.1 µM), without a hit: top-dose activity change, negative = cytotoxicity, hits mostly cytotoxic; further: potency means the concentration at half of the fitted maximal effect
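CellTiter-Glo luminescence gave cytotoxicity after 18 hours at 37 degrees C. The cells were HepG2 CAGA-GFP in 1% FBS DMEM, stimulated with 500 pg/mL TGF-beta after compound addition. %Activity was normalised to no-cell wells (complete cell-killing) and DMSO (no toxicity), and curves were fitted and classified.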
TGFb CAGA inh – confirmation of TGF-b signaling inhibitors in HepG2 reporter cells. shares compounds with TGFb SMAD3 inh. HepG2 CAGA-GFP TGF-b reporter, GFP fluorescence, 18 h; cells stimulated with TGF-beta, 500 pg/mL. Potency, µM (highest dose often 46.1 µM), without a hit: at the top dose activity, negative = inhibition, usual class: inhibitors. actives 63% (n = 1,600); further: potency means the concentration at half of the fitted maximal effect; on the % scale 0 is the no-effect control and ±100 the full control effect; nearly all actives have a fitted effect of over 65% in size
HepG2 tox-2 – HepG2 cytotoxicity, TGF-b inhibitor counterscreen. shares compounds with TGFb SMAD3 inh. HepG2 CAGA-GFP viability, ATP luminescence, 18 h; cells stimulated with TGF-beta, 500 pg/mL. Potency, µM (titrated, usually from 46.1 µM), inactives show top-dose activity, negative = cytotoxicity, actives largely listed as inhibitors. actives 27% (n = 1,600); further: potency means the concentration at half of the fitted maximal effect; on the % scale 0 is the no-effect control and ±100 the full control effect; nearly all actives have a fitted effect of over 70% in size
CCL64 TGFb inh – blocks TGF-b signaling in CCL64 reporter cells; shares compounds with TGFb SMAD3 inh; CCL64 CAGA-GFP reporter, TGF-b stimulated, GFP fluorescence, 18 h; Potency, µM (titrated, usually from 46.1 µM), without a hit: at the top dose activity, negative = inhibition, most hits filed as inhibitors; actives 41% (n = 1,600); AID 720536; further: potency means the concentration at half of the fitted maximal effect; nearly all actives have a fitted effect of over 65% in size
TGFb COP inh – TGF-b inhibition validated with COP promoter. shares compounds with TGFb SMAD3 inh. HepG2 COP-GFP TGF-b reporter, GFP fluorescence, 18 h; cells stimulated by added recombinant TGF-beta. Potency, µM (highest dose often 46.1 µM), inactives show at the top dose activity, negative = inhibition, hits mostly inhibitors. actives 3% (n = 1,600); further: potency means the concentration at half of the fitted maximal effect; nearly all actives have a fitted effect of over 70% in size
* hit, by the source's call; i = inactive; ? = inconclusive; / = no result given. In the library only some 2.2% were active in any assay of this set; here they are far more common. Unless noted, the call rests on the fitted dose curve; in most records, active means well fitted curve in the direction sought with a large enough effect; inconclusive means small, poorly fitted or top-dose-only effect, or another doubt; inactive means no such curve, though single readings can be large; an effect the other way counts as inactive or inconclusive.

SMILES | IDH1 R132H inh | ATXN viability | ATXN2 expr inh | TGFb SMAD3 inh | LDHA block | HepG2 tox-1 | TGFb CAGA inh | HepG2 tox-2 | CCL64 TGFb inh | TGFb COP inh
O=C(CSc1ccccc1F)NCCN1C(=O)CSC1=O | 1.5% | i | -2.6% | 4.0% | -2.0 | 2.1% | / | / | / | /
O=C(Nc1cc(Sc2ccccn2)cc([N+](=O)[O-])c1)c1cccc(F)c1 | 2.4% | ? | -10.4% | 11.2µM* | -3.7 | -17.7% | 10.3µM* | ? | 13µM* | 77.3%
CC(=NNC(=S)N1CCCC1)c1ccccn1 | 11.6% | ? | / | ? | 2.2 | -22.1% | ? | ? | ? | -14.0%
CCOC(=O)c1c(C)oc2c1C(=O)c1ccccc1C2=O | -5.5% | i | ? | 5.01µM* | 7.1 | 5.01µM* | 5.17µM* | 5.8µM* | 4.61µM* | 16.4µM*
CC(C)(CC(=O)O)CC(=O)NCc1c(Cl)cccc1Oc1ccccc1 | 0.9% | i | -21.7% | -13.4% | -0.9 | 33.0% | / | / | / | /
CC(C)Nc1nc(Cl)nc(N(C#N)CN2C(=O)c3ccccc3S2(=O)=O)n1 | 1.1% | ? | / | ? | 0.6 | -34.0% | / | / | / | /
CCN(CC)CCNC(=O)c1ccc(N2CCCCC2)c(NS(=O)(=O)c2ccc(C)cc2)c1 | 2.2% | ? | ? | -5.6% | -2.6 | -59.1% | / | / | / | /
COc1ccc(Cl)cc1N(C(=O)c1ccco1)C(C(=O)NC1CCCC1)c1ccco1 (configuration not stated) | -8.7% | i | -5.4% | -4.8% | -11.6 | -7.9% | / | / | / | /
CCCn1c(C(C)Nc2nc(-c3ccc(C)cc3)cs2)nc2ccccc21 (configuration not stated) | -15.7% | ? | -14.6% | 11.2µM* | 1.0 | -16.5% | ? | ? | ? | 42.7%
COc1ccccc1CNC(=O)CSc1n[nH]c(N)n1 | -6.9% | i | 4.3% | 6.9% | -4.3 | 6.8% | / | / | / | /
CN(CC(=O)Nc1cccc(S(=O)(=O)N2CCCC2)c1)CC(=O)Nc1ccc(Cl)c(C(F)(F)F)c1 | -4.3% | ? | ? | 15.8µM* | -4.2 | -14.1% | 16.4µM* | ? | 29.1µM* | 59.7%
C[C@]12c3[nH]c4ccccc4c3CCN1C(=O)C(CC(=O)NCc1cccc(C(F)(F)F)c1)C[C@@H]2C(=O)N1CCOCC1 (some centres not stated) | -10.0% | i | -0.7% | -32.1% | 2.7 | -27.7% | / | / | / | /
CCOC(=O)[C@H](CCc1ccccc1)N[C@H]1CS[C@H](c2cccs2)CN(CC(=O)O)C1=O | / | i | 70.5% | / | / | / | / | / | / | /
COc1ccc(CCN2CCCC(CN(C)Cc3cccc(OC)c3)C2)cc1 (configuration not stated) | 9.4% | i | -23.0% | 1.6% | -0.6 | -34.3% | / | / | / | /
COc1ccc(OC)c(NC(=O)NNC(=O)CCCOc2ccc(Cl)cc2C)c1 | 2.3% | i | -21.5% | ? | -3.3 | -21.2% | 16.4µM* | -11.1% | 4.5% | 20.1%
